DAX1 inh-1 = blocks DAX1 repression of SF-1 activated StAR promoter. HEK293T StAR-luciferase reporter, SF-1/DAX-1 repression relief. inhibition, % at 6.8 µM. 370,000 compounds, 1.1% hits. AID 652010;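 active = inhibition above the mean over all tested compounds plus 3 SD, cut at about 3.6% in these data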;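 also: 0% = DAX-1 cells with DMSO and 100% = cells lacking DAX-1 with DMSO; higher inhibition means more luminescence from relief of DAX-1 repression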
hgDAF-12 ag = hgDAF-12 agonism, primary luciferase screen. HEK293 GAL4-hgDAF12 UAS-luciferase reporter, agonist luminescence; normalized to butyrate control. activation, % at 6.8 µM. 370,000 compounds, 1.8% hits. AID 687014;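 active = activation above a cutoff set at the mean of all screened compounds plus 3 SD, cut at about 10% in these data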;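 also: 0% = DMSO wells and 100% = sodium butyrate wells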
DAX1 inh-2 = inhibits human nuclear receptor DAX1; P51843; HEK293 Gal4-DAX1 luciferase reporter, luminescence; inhibition, % at 6.75 µM; 340,000 compounds, 0.99% hits; AID 504766;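 active = inhibition above the mean over all tested compounds plus 3 SD, cut at about 4.2% in these data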;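 also: 0% = DAX1-transfected cells with DMSO and 100% = empty-vector control cells with DMSO; inhibition shows as a rise in luminescence from relieved DAX1 repression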
Target sequence (P51843 207-470 limits assumed): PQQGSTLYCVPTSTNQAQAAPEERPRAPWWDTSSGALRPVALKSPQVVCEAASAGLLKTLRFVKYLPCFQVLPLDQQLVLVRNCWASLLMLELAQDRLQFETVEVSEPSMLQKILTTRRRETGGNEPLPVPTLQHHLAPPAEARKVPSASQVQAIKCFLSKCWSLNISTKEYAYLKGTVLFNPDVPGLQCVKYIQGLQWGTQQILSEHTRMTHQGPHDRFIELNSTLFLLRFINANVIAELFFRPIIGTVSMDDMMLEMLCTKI
hcDAF12 agonist = H. contortus DAF-12 activation, primary screen; HEK293 hcDAF-12 lit1-tk-luc reporter, luminescence; 0% DMSO, 100% Δ7-dafachronic acid; activation, % at 6.8 µM; 370,000 compounds, 1.4% hits; AID 652067;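 active = activation above the mean of all tested compounds plus 3 SD, cut at about 5.5% in these data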;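 also: 100% = response to 3 µM Δ7-dafachronic acid high control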
SMARCA2 act = SMARCA2 function activation, primary screen; activation, % at 9.1 µM; 370,000 compounds, 1% hits; MG213 cells, MMTV-luciferase reporter, dexamethasone, overnight; in the data active = activation above about 7.8%;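 also: 0% = vehicle wells and 100% = reference activator wells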
ssDAF-12 act = activators of S. stercoralis DAF-12 nuclear receptor. 370,000 compounds, 1% hits. HEK293 ssDAF-12/GRIP1 lit1-tk-luc reporter, luminescence; % of 3 µM dafachronic acid response. activation, % at 6.8 µM;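 active = activation above the mean over all tested compounds plus 3 SD, cut at about 0.9% in these data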;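 also: 0% = DMSO-only wells and 100% = 3 µM delta7-dafachronic acid wells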
hgDAF12 ag = hgDAF-12 agonism, confirmation assay. shares compounds with hgDAF-12 ag. HEK293 GAL4-hgDAF12 luciferase reporter, agonist mode; percent of butyrate response. activation, % at 6.8 µM. 3,300 compounds, 80% hits;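 active = mean activation over triplicate wells above the hit cutoff derived from the earlier primary screen, cut at about 11% in these data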;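 also: 0% = DMSO low control and 100% = 2 mM sodium butyrate high control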
LXR ag 2 = activates human LXR-beta, counter-screen for DAF-12 agonists. shares compounds with hgDAF-12 ag. HEK293 Gal4-LXR luciferase reporter, 24 h. activation, % at 6.8 µM. 3,300 tested, under 10 active. AID 743051;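 active = mean activation of the triplicate above a set limit carried over from the primary screen, none filed active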
Active calls of the source: *; . = not tested or not shown. Hits are enriched below; roughly 4.8% of the tested compounds scored in any of these assays.

SMILES	DAX1 inh-1	hgDAF-12 ag	DAX1 inh-2	hcDAF12 agonist	SMARCA2 act	ssDAF-12 act	hgDAF12 ag	LXR ag 2
C[C@H](CO)N1C[C@H](C)[C@@H](CN(C)Cc2ccc(-c3ccccc3)cc2)OCc2cnnn2CCCC1=O	1.1	1.3	-1.2	0.3	0.8	-1.0	.	.
CC(=O)c1cccc(NC(=O)c2ccc3ccccc3c2)c1	3.2	19.2*	2.2	3.9	2.7	0.8	17.0*	0.8
O=C1C2CCCN2C(c2ccccc2F)N1c1ccc(Cl)cc1 (stereo not given)	0.2	1.2	0.1	1.6	-1.3	-0.8	.	.
O=C(/C=C/c1ccccc1)N1CCC(c2ccccc2)C1 (stereo not given)	2.6	13.4*	1.5	3.0	4.8	-0.7	16.1*	0.8
OC(c1ccccc1)c1nc(/C=C/c2ccccc2)cs1 (stereo not given)	3.3	15.7*	.	4.7	3.2	-1.1	11.3*	0.3
COc1ccc(NC(=O)CSc2nc3ccsc3c(=O)n2CCC(=O)O)c(OC)c1	-0.3	14.4*	0.2	0.8	4.1	-1.1	1.5	0.0
Cc1ccc(-c2cc(N)n(-c3ccc(F)cc3)n2)cc1	4.3*	14.7*	0.5	5.4	-0.3	-0.6	9.9	0.6
Cc1ccnc(NC(=O)Nc2ccc(F)cc2)c1	3.5	13.6*	1.9	5.2	6.2	0.5	18.9*	0.8
COc1ccc(NC(=S)NC2CCCCC2)c(OC)c1	0.3	1.1	1.4	-1.4	1.9	-1.4	.	.
COc1ccc(CC2(CO)CCN(Cc3ccncc3)CC2)cc1	-1.0	-2.4	-1.5	-1.4	-2.3	-1.6	.	.
CN(C)CCNC(=O)c1sc2cccc(F)c2c1Cl	2.4	8.0	2.2	1.8	-1.6	-0.5	.	.
O=C(Nc1ccc(CN2CCOCC2)cc1)c1cccc(F)c1	2.5	14.9*	2.7	0.3	6.7	-0.5	13.9*	0.4
O=C(NCc1ccco1)c1cc(-c2cccs2)on1	0.6	23.3*	3.3	3.4	-1.7	-0.8	21.8*	0.2
Cc1ccc2[nH]c3nc(N/N=C/c4cccc(O)c4)nnc3c2c1	0.2	-5.3	-1.1	-1.2	0.8	-0.8	.	.
CCN1C[C@@H]2[C@@H]3C(=O)N(C)C(=O)[C@@H]3[C@](CC)(C1=O)N2C(=O)c1ccccc1	0.3	1.2	0.3	-1.2	0.6	-1.6	.	.
CC1([N+](=O)[O-])COC(c2cccc3ccccc23)OC1 (stereo not given)	-0.9	0.4	.	0.8	1.5	-1.2	.	.
O=C(NCc1cccs1)c1cc(-c2ccccc2)on1	2.8	16.2*	3.0	2.8	1.9	0.0	14.0*	0.5
COc1ccc2ccccc2c1C1NC(=O)c2ccccc2N1 (stereo not given)	-4.2	14.4*	-3.0	-0.8	0.7	-1.5	-1.2	0.0
O=C(NC1CCCCC1)c1cc(-c2ccccc2Cl)on1	1.4	8.0	0.3	0.4	1.8	-1.1	.	.
CCCn1cc(NC(=O)c2cc(-c3ccccc3)on2)cn1	-0.2	21.7*	3.3	0.2	0.8	-0.7	20.3*	0.2
COc1ccc(C2C(C(C)=O)=C(O)C(=O)N2CCCn2ccnc2)cc1OC (stereo not given)	0.0	1.1	1.4	-1.6	0.5	-0.9	.	.
CC[C@@]1(O)C(=O)OCc2c1cc1n(c2=O)Cc2cc3c(N)cccc3nc2-1	-2.5	-9.4	-3.8	-1.7	-7.0	-2.0	.	.
N#CCCCc1cn(-c2nc3ccccc3s2)nn1	4.0*	13.8*	.	1.7	0.1	0.6	12.8*	0.3
O=C(O)c1cccc(NC(=S)NC(=O)c2ccncc2)c1	-0.4	3.0	0.2	-0.3	2.7	-1.1	.	.
O=C(Nc1ccon1)c1ccc(Br)s1	-0.7	2.2	0.3	-0.2	-0.1	-1.4	.	.
Cc1n[nH]c(C)c1CCc1nc2c3ccccc3nc(SCC(=O)Nc3ccccc3F)n2n1	-0.4	-6.5	-2.1	-3.0	-0.9	-1.3	.	.
Cc1ccc2nc(C(C)(C)C)c(Cc3cccc(F)c3)n2c1	3.7*	16.2*	.	3.5	5.0	2.2*	5.3	0.2
Cc1ccc(S(=O)(=O)N2CCCCC2)cc1NC(=O)c1ccc2ccccc2n1	0.2	-0.9	0.1	-0.9	-0.1	-0.9	.	.
